# Assay results taken from PubChem BioAssay AID588342 (National Center for Advancing Translational Sciences (NCATS), 2011).
# Among all 360,000 compounds or so, about 25,000 (6.9%) were called active. Roughly 9% stayed inconclusive and do not appear here. The sample holds actives, similar compounds and a random draw of the others, so the mix is not that of the screen. Unmarked numbers belong to inactive results. Calls come from the whole dose curve; as a rule, active = well fitted inhibition curve with a large enough effect; inconclusive = small, poorly fitted or top-dose-only effect; inactive = flat fitted curve, though single readings scatter.
# Biological target: Luciferin 4-monooxygenase (Photinus pyralis) (UniProt P08659)
# Sequence (P08659 whole entry, looked up): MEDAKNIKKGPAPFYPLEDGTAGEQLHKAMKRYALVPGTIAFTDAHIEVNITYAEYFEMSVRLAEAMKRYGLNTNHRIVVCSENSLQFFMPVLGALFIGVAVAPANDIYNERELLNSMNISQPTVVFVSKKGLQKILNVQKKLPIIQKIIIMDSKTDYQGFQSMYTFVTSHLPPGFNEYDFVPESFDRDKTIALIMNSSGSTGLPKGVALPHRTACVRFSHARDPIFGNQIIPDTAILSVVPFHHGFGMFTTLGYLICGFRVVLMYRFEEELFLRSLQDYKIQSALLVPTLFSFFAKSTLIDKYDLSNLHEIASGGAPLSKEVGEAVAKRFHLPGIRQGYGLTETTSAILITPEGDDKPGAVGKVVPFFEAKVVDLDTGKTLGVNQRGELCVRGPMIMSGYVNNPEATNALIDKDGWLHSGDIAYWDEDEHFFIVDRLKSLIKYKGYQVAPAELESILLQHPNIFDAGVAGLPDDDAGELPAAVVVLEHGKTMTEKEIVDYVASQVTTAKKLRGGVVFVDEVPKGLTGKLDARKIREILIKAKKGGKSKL
# Assay: qHTS profiling assay for firefly luciferase inhibitor/activator using purifed enzyme and Km concentrations of substrates (counterscreen for miR-21 project); note: nearly all actives have a fitted effect of over 55% in size;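 for activity change, negative = inhibition: plate controls were vehicle for no effect and reference inhibitor for full effect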
# Settings: purified FLuc, luminescence inhibition; series mostly up to 57.5 µM; activity change, negative = inhibition: at the top concentration
# In short: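 Purified P. pyralis luciferase (10nM final) with 10uM D-luciferin and 10uM ATP (Km levels) in 50mM Tris acetate pH 7.5, 10mM Mg acetate, 0.01% Tween-20, 0.05% BSA; qHTS 6-point titration, ~60 µM downward; luminescence read.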
# Potency is the fitted concentration of half-maximal effect.
SMILES,"activity change, negative = inhibition",Potency
COc1ccccc1C(=O)OCC(=O)NCCNC(=O)COC(=O)c1ccccc1OC,-0.745%,–
COc1cccc2[nH]c(C(=O)NCCc3ccccc3)cc12,–,23.9 µM (active)
CCCOc1ccc(NC(=O)C2OC3OC(C)(C)OC3C3OC(C)(C)OC23)cc1 (stereo not given),7.57%,–
Cc1[nH]c2ccccc2c1/C=N\NC(=O)Cn1nnc(-c2ccccc2)n1,-1.23%,–
Cc1cccc2c(=O)n3c(nc12)CCCCC3,-10.5%,–
Cc1cc(N/N=C\c2ccc(Br)cc2)nc(-n2nc(C)cc2C)n1,-0.864%,–
COc1cccc(C(=O)Nc2ccc(N3CCN(C(=O)c4ccco4)CC3)cc2)c1,-3%,–
CCOc1ccccc1C(=O)NC1(C(F)(F)F)NC(=O)N(CCc2ccc(OC)c(OC)c2)C1=O (stereo not given),-17.7%,–
Cc1ccc(S(=O)(=O)N2CCOCC2)cc1NC(=O)CSc1nnc(N)s1,2.58%,–
Cc1cccc(Nc2ccccc2C(=O)NCc2ccco2)c1C,3.31%,–
COc1cccc(NC(=O)N(Cc2cn(C)c3ccccc23)C2CCCCCC2)c1,4.23%,–
COc1ccccc1N1CCN(c2ncnc3onc(-c4cccc(Cl)c4)c23)CC1,–,inactive
CCc1noc(C)c1C(=O)Nc1nc2ccc(OC)cc2s1,–,5.36 µM (active)
CCCOc1ccc(N/C=C/C(=O)C(C)(C)C)cc1,–,10.7 µM (active)
Cc1ccc(/C=C2\SC(=S)N(CCC(=O)Nc3ccc(O)cc3)C2=O)cc1,-1.73%,–
Cn1ccc2cc(S(=O)(=O)N3CCCC(C(=O)NCc4ccccc4F)C3)ccc21 (stereo not given),-5.38%,–
CCOc1cccc(C(=O)Nc2cnn(Cc3ccccc3)c2)c1,-18.7%,–
Cc1nc2ccn(Cc3cccs3)c(=O)c2cc1C(=O)NCc1ccc(Cl)cc1,-0.0141%,–
COC(=O)CC1Oc2ccccc2-n2cc(-c3ccccc3)nc21 (stereo not given),-15.8%,–
O=C(Nc1sc2c(c1-c1nc3ccccc3[nH]1)CCCC2)C1CC1,–,inactive
Oc1cccc(/C=N/Nc2ccc(Cl)nn2)c1O,–,8.49 µM (active)
COc1ccc(CCNC(=O)c2ccccc2OCc2ccccc2)cc1,-12.9%,–
COc1ccc(CCNC(=O)COC(=O)c2cc(=O)c3ccccc3o2)cc1,3.44%,–
O=C(CSc1nc2c(c(=O)[nH]1)CN(Cc1ccc(F)cc1)CC2)Nc1ccccc1Cl,-0.468%,–

SMILES,"activity change, negative = inhibition",Potency
Cc1ccc(S(=O)(=O)n2nc(-c3ccc(Cl)cc3)nc2NCc2ccccc2)cc1,-1.94%,–
O=C(NCCc1c[nH]c2ccccc12)c1cc2ccccc2oc1=O,–,16.9 µM (active)
CCS(=O)(=O)c1nc(S(=O)(=O)c2ccc(C)cc2)c(NCc2ccc(Cl)cc2)s1,-6.34%,–
COc1cc(Cl)c(C)cc1NC(=O)CCc1nc2cccnc2n1Cc1cccs1,-15.4%,–
Cn1c(=O)c2c(nc(SCC(=O)Nc3ccc(F)cc3)n2Cc2ccccc2)n(C)c1=O,1.13%,–
COC(=O)c1ccc(C2C(C(=O)Nc3ccccc3)=C(C)Nc3nc4ccccc4n32)cc1 (stereo not given),1.14%,–
COCCCNC(=O)c1ccc(CNS(=O)(=O)c2ccc(NC(C)=O)cc2)cc1,–,16.9 µM (active)
CC(C)CC(=O)NC(=S)NNC(=O)c1cccc([N+](=O)[O-])c1,-3.1%,–
COc1cc(-c2noc(C3CCCN(S(=O)(=O)c4cccc(Cl)c4)C3)n2)cc(OC)c1OC (stereo not given),1.11%,–
Cn1c(NN)nc2sc3c(c2c1=O)CCC3,1.61%,–
CN(C)CCCN(C(=O)c1ccc(S(=O)(=O)N2CCCCCC2)cc1)c1nc2ccc(Br)cc2s1,1.44%,–
CC(=O)Nc1ccc(C(=O)/C=C/c2ccc[nH]2)cc1,–,8.49 µM (active)
Cc1cccc(C)c1-n1ncc(C(=O)NCCCN2CCCCC2)c1C1CCN(C(=O)OC(C)(C)C)CC1,-1.11%,–
Cc1ccc2c(c1)C1CN(C)CCC1N2S(=O)(=O)c1cccc(F)c1 (stereo not given),3%,–
Cn1c(-c2ccco2)nc2cc3ccccc3cc21,–,0.12 µM (active)
Cc1cc2c(=O)n(CC(=O)NCC(=O)Nc3ccc(C(C)C)cc3)cnc2s1,0.706%,–
COc1ccc(C2(Nc3cccc(F)c3)C(=O)c3ccccc3C2=O)cc1,1.56%,–
CCOc1ccc(Nc2oc(/C=C/c3ccc(F)cc3)nc2C#N)cc1,-5.12%,–
Cc1ccc(C2=N/C(=C\c3ccc(OS(=O)(=O)c4ccc(C)cc4)cc3)C(=O)O2)cc1,-0.259%,–
COc1cc(OC)c(NC(=O)c2c3c(nn2C)-c2ccccc2SC3)cc1Cl,-3.89%,–
O=C(NC1=NCCS1)c1ccc(Cl)s1,–,23.9 µM (active)
CCn1c(SCC(=O)Nc2nccs2)nnc1-c1ccco1,-1.53%,–
CSc1ccc(C#N)cc1NC(=O)c1ccc(Cl)cc1,4.33%,–
O=C(Cc1cccs1)N/N=C/c1ccc(OCc2ccccc2)cc1,2.08%,–

SMILES,"activity change, negative = inhibition",Potency
c1ccc2c(CSCc3nc4ccccc4[nH]3)cccc2c1,–,10.7 µM (active)
Cc1cccc(N2CCN(C(=O)c3ccc(Nc4nc5ccccc5n5nnnc45)cc3)CC2)c1C,-9.44%,–
Cc1ccc(-c2nc(CS(=O)(=O)CC(=O)NCc3ccccc3Cl)c(C)o2)cc1,2.41%,–
Cc1cccc(NC(=O)C2CCCN2S(=O)(=O)c2cccc3nsnc23)c1C (stereo not given),-1.86%,–
Cc1ccccc1CNC(=O)C1CCCN(S(=O)(=O)N(C)c2ccc(F)cc2)C1 (stereo not given),4.61%,–
COC(=O)c1ccc(NC(=O)C(C)N2C(=O)c3ccccc3C2=O)cc1 (stereo not given),-2.02%,–
O=C(Nc1ccccc1N1CCCC1)c1ccc(F)c(S(=O)(=O)N2CCOCC2)c1,0.53%,–
C=CCC(NC(=O)Cc1ccccc1)C(=O)NCCC (stereo not given),-1.36%,–
O=C(NCc1ccccc1)C(=O)NCC1OCCN1S(=O)(=O)c1ccc(Br)cc1 (stereo not given),6.76%,–
CCNC(=O)CCc1nc(-c2ccc(C(C)(C)C)cc2)no1,–,4.78 µM (active)
CC(C)(C)NS(=O)(=O)c1ccc(NC(=O)NC2CCCCC2)cc1,-10.9%,–
CSc1ccccc1NC(=O)c1cc(Cl)sc1Cl,-13.3%,–
Cc1ccc(C)c(NC(=O)NNC(=O)c2ccc3ccccc3c2O)c1,-22.4%,–
COCc1c(C(=O)OCC(=O)Nc2ccc(OC(F)F)cc2)oc2ccccc12,-0.0136%,–
N/C(=N\OC(=O)c1ccc2c(c1)OCO2)c1ccc(Br)cc1,–,1.69 µM (active)
COc1ccc(C(=O)O/N=C(\N)c2ccccn2)cc1[N+](=O)[O-],–,12 µM (active)
Cc1ccc(NC(=O)NCC(c2cccnc2)N2CCOCC2)cc1 (stereo not given),1.79%,–
CCOC(=O)c1sc(NC(=O)/C=C/c2ccc(C(C)C)cc2)c(C(=O)OCC)c1C,-0.567%,–
O=C(N/N=C/c1ccc([N+](=O)[O-])cc1)c1c[nH]c2ccccc12,-17.6%,–
Cc1nnc(N/N=C/c2ccccn2)[nH]c1=O,-4.55%,–
Cc1c(Cl)cccc1NC(=O)CCC(=O)N/N=C/c1ccco1,-0.65%,–
Cc1cc(NC(=O)CN2CCCCC2C)nc2c1c(=O)oc1ccccc12 (stereo not given),1.83%,–
